Laboratory results taken from PubChem BioAssay (Tox21).
Where “and” joins values, the source holds several entries; their conditions need not be identical. Equal values may be shown once. A number with no mark means an inactive call. Inconclusive results are not listed. Entries that show only a call come without a potency. Calls of active or inactive are those of the source. Unless noted, the call rests on the fitted dose curve; in most records, active means well fitted curve in the direction sought with a large enough effect in the repeat runs; inconclusive means weak or mixed curves; inactive means no such curve, though single readings can be large; an effect the other way counts as inactive or inconclusive.

Assays:
[1] = qHTS assay for small molecule agonists of the p53 signaling pathway (AID 651631; calls by dose curve; further: nearly all actives have a fitted effect of over 15% in size)
Procedure, shortened: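 Stably transfected HCT-116 cells (beta-lactamase behind p53 response elements) get compounds after a 5 h settling period; 16 h later at 37 °C, FRET substrate is loaded and fluorescence read after 2 h.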

[2] = qHTS assay for small molecules that induce genotoxicity in human embryonic kidney cells expressing luciferase-tagged ATAD5 - cell viability (AID 651634; calls by dose curve; further: nearly all actives have a fitted effect of over 25% in size; further: potency means the concentration at half of the fitted maximal effect)
Procedure, shortened: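 After 15.5 hr incubation with compound at 37C, 5% CO2, HEK293T ATAD5-luciferase cells received CellTiter-Fluor reagent; fluorescence intensity was quantified following 30 min at 37C.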

[3] = qHTS assay for small molecule disruptors of the mitochondrial membrane potential (AID 720635); further: potency means the concentration at half of the fitted maximal effect
Procedure, shortened: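 HepG2 cells exposed to compound 1 hr at 37C, then Mito-MPS dye 30 min. Ratio read of aggregate (540/590 nm) versus monomer (490/535 nm) fluorescence.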

[4] = qHTS assay to test for compound auto fluorescence at 590 nm (red) in HepG2 cells (AID 720674)
Procedure, shortened: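 Seeding: 2,000 HepG2 cells/well, MEM/10% FBS, overnight 37 C. Dosing: compound vs DMSO. Incubation: 1 hr, 37 C, 5% CO2. Read: fluorescence 540 ex/590 em, Rose Bengal sodium as red reference.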

[5] = qHTS assay to test for compound auto fluorescence at 535 nm (green) in HepG2 cells (AID 720675)
[6] = qHTS assay to test for compound auto fluorescence at 460 nm (blue) in HEK293 cells (AID 720678)
Procedure, shortened: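 Cells were seeded and left to adhere for 4-5 hr at 37C. Compounds were then pin-transferred. After an overnight incubation at 37C under 5% CO2, intrinsic fluorescence at 405/460 nm was measured and referenced to triamterene.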

[7] = qHTS assay to test for compound auto fluorescence at 535 nm (green) in HEK293 cells (AID 720680)
[8] = qHTS assay to test for compound auto fluorescence at 460 nm (blue) in HEK293 cell free culture (AID 720681)
Procedure, shortened: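 Compounds were added to cell-free DMEM with 10% FBS and fluorescence read directly. The blue channel used 405 nm excitation and 460 nm emission, with triamterene as the reference fluorophore.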

[9] = qHTS assay to test for compound auto fluorescence at 535 nm (green) in HEK293 cell free culture (AID 720682)
Procedure, shortened: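 Using fluorescein as calibrant, autofluorescence was quantified at 485/535 nm in cell-free DMEM containing 10% FBS after pintool addition of compound or vehicle.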

[10] = qHTS assay to test for compound auto fluorescence at 590 nm (red) in HepG2 cell free culture (AID 720684)
Procedure, shortened: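 Auto fluorescence equivalency versus Rose Bengal sodium, red channel Ex/Em 540/590 nm; compounds in cell-free MEM/10% FBS; DMSO vehicle control.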

[11] = qHTS assay to test for compound auto fluorescence at 460 nm (blue) in HepG2 cell free culture (AID 720685)
Procedure, shortened: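 Cell-free plates of MEM plus 10% FBS received 23 nL compound or DMSO vehicle; blue-channel (405/460 nm) intensity scored against triamterene as reference fluorophore.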

[12] = qHTS assay to test for compound auto fluorescence at 535 nm (green) in HepG2 cell free culture (AID 720686)
[13] = qHTS assay to test for compound auto fluorescence at 460 nm (blue) in HepG2 cells (AID 720687)
Procedure, shortened: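 HepG2 cells in MEM with 10% FBS, attached overnight at 37 C, were exposed to compound or DMSO for 1 hr at 37 C, 5% CO2. Blue fluorescence was read at 405/460 nm, with triamterene as reference fluorophore.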

[14] = target: Glucocorticoid receptor (Homo sapiens) (UniProt P04150); assay: qHTS assay to identify small molecule agonists of the glucocorticoid receptor (GR) signaling pathway (AID 720691; active means well fitted activation curve with a large enough effect in the signal ratio in the repeat runs, not every such curve was filed as active; the % refers to the signal ratio); conditions: GR-bla HeLa, beta-lactamase reporter ratio, 18 h; activation: at 62.4 µM (top of the series) unless noted
Procedure, shortened: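 Cells: GR-bla HeLa, endogenous GR with stably integrated GRE-beta-lactamase reporter. Treatment 18 h, 37 C, compounds delivered in DMSO. Detection via LiveBLAzer B/G FRET substrate, 2 h RT, fluorescence intensity.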

[15] = qHTS assay for small molecule agonists of the p53 signaling pathway - cell viability (AID 651633; calls by dose curve; further: nearly all actives have a fitted effect of over 30% in size; further: potency means the concentration at half of the fitted maximal effect)
Procedure, shortened: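 p53RE-bla cells were treated with compound for 16 hours at 37 C. Cytotoxicity was then measured as CellTiter-Glo luminescence after 30 min at room temperature.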

[16] = qHTS assay to test for compound auto fluorescence at 590 nm (red) in HEK293 cells (AID 720679)
Procedure, shortened: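 Each well held 2,000 HEK293 cells in medium containing 10% dialyzed FBS. Following 4-5 hr attachment at 37C, 23 nL test compound or DMSO was added; plates sat overnight, and red fluorescence (540/590nm) was recorded.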

[17] = qHTS assay to test for compound auto fluorescence at 590 nm (red) in HEK293 cell free culture (AID 720683)
Procedure, shortened: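 Cell-free wells of DMEM with 10% FBS received compound, and intrinsic fluorescence was read at excitation/emission 540/590 nm. Values expressed as equivalence to Rose Bengal sodium.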

[18] = target: Glucocorticoid receptor (Homo sapiens) (UniProt P04150); assay: qHTS assay to identify small molecule antagonists of the glucocorticoid receptor (GR) signaling pathway (AID 720692; active means well fitted inhibition curve with a large enough effect in the signal ratio in the repeat runs, not every such curve was filed as active; the % refers to the signal ratio; further: potency means the concentration at half of the fitted maximal effect)
Procedure, shortened: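 Quantitative HTS in antagonist format: HeLa cells expressing endogenous GR and a stably integrated GRE-bla reporter, stimulated with 5 nM dexamethasone (final) alongside test compounds for 18 h.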

[19] = qHTS assay for small molecules that induce genotoxicity in human embryonic kidney cells expressing luciferase-tagged ATAD5 (AID 651632); further: nearly all actives have a fitted effect of over 15% in size
Procedure, shortened: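 Quantitative HTS in HEK293T expressing luciferase-tagged ATAD5, whose levels rise upon DNA damage. Exposure ran 16 hr at 37C and 5% CO2, with luminescence read 30 min after Amplite addition at room temperature.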

[20] = qHTS assay for small molecule disruptors of the mitochondrial membrane potential - cell viability (AID 720634; calls by dose curve;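 further: human HepG2 liver cancer cells; nearly all actives have a fitted effect of over 20% in size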)
Procedure, shortened: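 ATP-based luminescent viability readout (CellTiter-Glo, 30 min, room temperature) in HepG2 cells multiplexed with the m-MPI membrane potential dye; compound exposure lasted 1 hr at 37 C.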

Chain of Glucocorticoid receptor (Homo sapiens) (P04150 whole entry, looked up): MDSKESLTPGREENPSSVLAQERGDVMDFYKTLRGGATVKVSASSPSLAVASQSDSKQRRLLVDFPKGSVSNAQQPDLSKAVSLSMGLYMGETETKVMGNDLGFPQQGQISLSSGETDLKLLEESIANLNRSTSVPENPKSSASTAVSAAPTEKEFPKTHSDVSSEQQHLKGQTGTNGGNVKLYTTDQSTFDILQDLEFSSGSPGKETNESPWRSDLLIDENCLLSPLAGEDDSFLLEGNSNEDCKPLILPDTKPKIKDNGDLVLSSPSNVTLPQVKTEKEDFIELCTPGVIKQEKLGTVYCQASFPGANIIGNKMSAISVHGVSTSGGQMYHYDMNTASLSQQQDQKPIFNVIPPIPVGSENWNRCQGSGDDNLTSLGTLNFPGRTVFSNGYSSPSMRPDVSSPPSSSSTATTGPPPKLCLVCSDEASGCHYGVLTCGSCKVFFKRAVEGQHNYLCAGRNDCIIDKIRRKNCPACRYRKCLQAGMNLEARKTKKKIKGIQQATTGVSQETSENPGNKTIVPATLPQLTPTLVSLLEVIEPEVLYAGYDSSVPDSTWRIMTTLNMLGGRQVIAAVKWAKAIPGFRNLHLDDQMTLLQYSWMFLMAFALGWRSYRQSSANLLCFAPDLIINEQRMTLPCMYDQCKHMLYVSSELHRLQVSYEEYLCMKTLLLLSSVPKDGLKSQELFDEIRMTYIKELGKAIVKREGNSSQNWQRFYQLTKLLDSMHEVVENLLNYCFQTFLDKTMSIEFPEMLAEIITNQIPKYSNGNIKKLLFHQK

SMILES | Potency [1] | Potency [2] | Potency [3] | Potency [4] | Potency [5] | outcome [6] | outcome [7] | outcome [8] | outcome [9] | Potency [10] | outcome [11] | Potency [12] | outcome [13] | Potency [14] | Potency [15] | Potency [16] | Potency [17] | Potency [18] | Potency [19] | Potency [20]
CC(C)CC(=O)C1C(=O)c2ccccc2C1=O | inactive | inactive | 4.33 µM (active) | inactive | inactive | inactive | inactive | inactive | inactive | inactive | inactive | inactive | inactive | inactive |  |  |  |  |  | 
CC(C)OC(=O)C(C)N(C(=O)c1ccccc1)c1ccc(F)c(Cl)c1 (stereo unspecified) | inactive |  |  |  | inactive | inactive | inactive | inactive | inactive | inactive | inactive | inactive | inactive | inactive | inactive | inactive | inactive | 43.6 µM (active) |  | 
CCCCCCc1ccc(-c2ccc(C#N)cc2)cc1 |  | inactive | 26.8 µM (active) | inactive | inactive | inactive | inactive | inactive |  | inactive | inactive | inactive |  |  | inactive | inactive | inactive |  | inactive | inactive
Cc1cc(N)c2cc(NC(=O)Nc3ccc4nc(C)cc(N)c4c3)ccc2n1 | inactive | inactive |  | inactive | inactive | inactive |  | inactive |  | inactive | inactive | inactive | inactive |  |  | inactive | inactive |  |  | inactive
CCCCCCCCCc1ccc(OCCOCCO)cc1 |  | 18.8 µM (active) | 10.6 µM (active) and 1.44 µM (active) | inactive | inactive | inactive | inactive | inactive | inactive | inactive | inactive | inactive | inactive | inactive | 29.8 µM (active) | inactive | inactive |  | inactive | inactive
CCCCCCCCCCCC(=O)OC[C@@H](O)[C@H]1OC[C@H](OCCO)[C@H]1OCCO | inactive | inactive |  | inactive | inactive | inactive |  | inactive | inactive | inactive | inactive | inactive |  |  |  | inactive | inactive |  |  | inactive
CCCCCC[C@@H](O)C/C=C\CCCCCCCC(=O)OC |  | inactive |  | inactive | inactive | inactive | inactive | inactive | inactive | inactive | inactive | inactive |  |  | inactive | inactive | inactive |  | inactive | inactive
CCCCC(CC)CN1C(=O)C2C3C=CC(C3)C2C1=O (stereo unspecified) |  | inactive | 6.11 µM (active) | inactive | inactive | inactive | inactive | inactive | inactive | inactive | inactive | inactive | inactive | inactive | inactive | inactive | inactive |  | inactive | inactive
